Measurements reported in the supplement of paper PMC10849652.
Targets with a hit are over-represented here; the source holds about 8,800 in all. About 0.5% of all pairs of compound and target were hits. A number with no mark means an inactive call.

What was measured:
Test in all cases: log2 fold change, soluble protein after heating vs DMSO (PISA); higher = thermal stabilisation; K562 lysate, 10 uM; active = over 0.2 and 3.5 SD of the protein, either way, in both replicates (recomputed)
[1] = compound: C=CC(=O)N1CCC[C@@H](n2nc(-c3ccc(Oc4ccccc4)cc3)c3c(N)ncnc32)C1 [ibrutinib]
How it was run: (§1)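 Quantification was by TMTpro 16plex LC-MS/MS with equalised channel sums, applied to the supernatant after 21,000xg for 90 min. Samples were crude K562 extract at 1 mg/mL protein in PBS pH 7.4 with 1 mM MgCl2, treated with 10 μM compound for 30 min, heated for 3 min across 48°C-58°C, pooled and brought to 0.5% NP-40 at 4°C. Values are log-two fold changes in thermal stability relative to solvent controls, from duplicates.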

[2] = compound: CC(=O)c1cnc2ccc(-c3cc(Cl)c(O)c(Cl)c3)nc2c1N[C@H]1CC[C@H](CN(C)C)CC1
How it was run: as §1

[3] = compound: CC(C)(C)Cn1c(N)nc2ccc(-c3[nH]c(C(C)(C)C)nc3-c3ccc(F)cc3)nc21 [ralimetinib]
How it was run: as §1

[4] = compound: CC(C)(O)CC(=O)NCCn1ccc2ncnc(Nc3ccc(Oc4cccc(C(F)(F)F)c4)c(Cl)c3)c21
How it was run: as §1

[5] = compound: CC(C)C1=C2N=C(C=C(N2N=C1)NCC3=CC=CC=C3)NCCCCCCN
How it was run: as §1

[6] = compound: CC1=C(C(CC(=O)N1)C2=CC=C(C=C2)C(F)(F)F)C(=O)NC3=C(C=C4C(=C3)C=NN4)F
How it was run: as §1

[7] = compound: CC1=C(C2=C(C=C1)C(=O)C3=CC=CC=C3N2CCCN)C
How it was run: as §1

[8] = compound: CC1=C(C=C(C=C1)NC(=O)C2=CC(=CC=C2)C(C)(C)C#N)NC3=CC4=C(C=C3)N=CN(C4=O)C
How it was run: as §1

[9] = compound: CC1=C(C=C(C=C1)NC(=O)C2=CC(=CC=C2)N(C)C)NC(=O)C3=CC=C(C=C3)O
How it was run: as §1

[10] = compound: CC1=CC=C(C=C1)SC2=C3C=C(SC3=CN=C2)C(=O)N
How it was run: as §1

UniProt Q7Z7M0, sequence (Q7Z7M0 whole entry, looked up): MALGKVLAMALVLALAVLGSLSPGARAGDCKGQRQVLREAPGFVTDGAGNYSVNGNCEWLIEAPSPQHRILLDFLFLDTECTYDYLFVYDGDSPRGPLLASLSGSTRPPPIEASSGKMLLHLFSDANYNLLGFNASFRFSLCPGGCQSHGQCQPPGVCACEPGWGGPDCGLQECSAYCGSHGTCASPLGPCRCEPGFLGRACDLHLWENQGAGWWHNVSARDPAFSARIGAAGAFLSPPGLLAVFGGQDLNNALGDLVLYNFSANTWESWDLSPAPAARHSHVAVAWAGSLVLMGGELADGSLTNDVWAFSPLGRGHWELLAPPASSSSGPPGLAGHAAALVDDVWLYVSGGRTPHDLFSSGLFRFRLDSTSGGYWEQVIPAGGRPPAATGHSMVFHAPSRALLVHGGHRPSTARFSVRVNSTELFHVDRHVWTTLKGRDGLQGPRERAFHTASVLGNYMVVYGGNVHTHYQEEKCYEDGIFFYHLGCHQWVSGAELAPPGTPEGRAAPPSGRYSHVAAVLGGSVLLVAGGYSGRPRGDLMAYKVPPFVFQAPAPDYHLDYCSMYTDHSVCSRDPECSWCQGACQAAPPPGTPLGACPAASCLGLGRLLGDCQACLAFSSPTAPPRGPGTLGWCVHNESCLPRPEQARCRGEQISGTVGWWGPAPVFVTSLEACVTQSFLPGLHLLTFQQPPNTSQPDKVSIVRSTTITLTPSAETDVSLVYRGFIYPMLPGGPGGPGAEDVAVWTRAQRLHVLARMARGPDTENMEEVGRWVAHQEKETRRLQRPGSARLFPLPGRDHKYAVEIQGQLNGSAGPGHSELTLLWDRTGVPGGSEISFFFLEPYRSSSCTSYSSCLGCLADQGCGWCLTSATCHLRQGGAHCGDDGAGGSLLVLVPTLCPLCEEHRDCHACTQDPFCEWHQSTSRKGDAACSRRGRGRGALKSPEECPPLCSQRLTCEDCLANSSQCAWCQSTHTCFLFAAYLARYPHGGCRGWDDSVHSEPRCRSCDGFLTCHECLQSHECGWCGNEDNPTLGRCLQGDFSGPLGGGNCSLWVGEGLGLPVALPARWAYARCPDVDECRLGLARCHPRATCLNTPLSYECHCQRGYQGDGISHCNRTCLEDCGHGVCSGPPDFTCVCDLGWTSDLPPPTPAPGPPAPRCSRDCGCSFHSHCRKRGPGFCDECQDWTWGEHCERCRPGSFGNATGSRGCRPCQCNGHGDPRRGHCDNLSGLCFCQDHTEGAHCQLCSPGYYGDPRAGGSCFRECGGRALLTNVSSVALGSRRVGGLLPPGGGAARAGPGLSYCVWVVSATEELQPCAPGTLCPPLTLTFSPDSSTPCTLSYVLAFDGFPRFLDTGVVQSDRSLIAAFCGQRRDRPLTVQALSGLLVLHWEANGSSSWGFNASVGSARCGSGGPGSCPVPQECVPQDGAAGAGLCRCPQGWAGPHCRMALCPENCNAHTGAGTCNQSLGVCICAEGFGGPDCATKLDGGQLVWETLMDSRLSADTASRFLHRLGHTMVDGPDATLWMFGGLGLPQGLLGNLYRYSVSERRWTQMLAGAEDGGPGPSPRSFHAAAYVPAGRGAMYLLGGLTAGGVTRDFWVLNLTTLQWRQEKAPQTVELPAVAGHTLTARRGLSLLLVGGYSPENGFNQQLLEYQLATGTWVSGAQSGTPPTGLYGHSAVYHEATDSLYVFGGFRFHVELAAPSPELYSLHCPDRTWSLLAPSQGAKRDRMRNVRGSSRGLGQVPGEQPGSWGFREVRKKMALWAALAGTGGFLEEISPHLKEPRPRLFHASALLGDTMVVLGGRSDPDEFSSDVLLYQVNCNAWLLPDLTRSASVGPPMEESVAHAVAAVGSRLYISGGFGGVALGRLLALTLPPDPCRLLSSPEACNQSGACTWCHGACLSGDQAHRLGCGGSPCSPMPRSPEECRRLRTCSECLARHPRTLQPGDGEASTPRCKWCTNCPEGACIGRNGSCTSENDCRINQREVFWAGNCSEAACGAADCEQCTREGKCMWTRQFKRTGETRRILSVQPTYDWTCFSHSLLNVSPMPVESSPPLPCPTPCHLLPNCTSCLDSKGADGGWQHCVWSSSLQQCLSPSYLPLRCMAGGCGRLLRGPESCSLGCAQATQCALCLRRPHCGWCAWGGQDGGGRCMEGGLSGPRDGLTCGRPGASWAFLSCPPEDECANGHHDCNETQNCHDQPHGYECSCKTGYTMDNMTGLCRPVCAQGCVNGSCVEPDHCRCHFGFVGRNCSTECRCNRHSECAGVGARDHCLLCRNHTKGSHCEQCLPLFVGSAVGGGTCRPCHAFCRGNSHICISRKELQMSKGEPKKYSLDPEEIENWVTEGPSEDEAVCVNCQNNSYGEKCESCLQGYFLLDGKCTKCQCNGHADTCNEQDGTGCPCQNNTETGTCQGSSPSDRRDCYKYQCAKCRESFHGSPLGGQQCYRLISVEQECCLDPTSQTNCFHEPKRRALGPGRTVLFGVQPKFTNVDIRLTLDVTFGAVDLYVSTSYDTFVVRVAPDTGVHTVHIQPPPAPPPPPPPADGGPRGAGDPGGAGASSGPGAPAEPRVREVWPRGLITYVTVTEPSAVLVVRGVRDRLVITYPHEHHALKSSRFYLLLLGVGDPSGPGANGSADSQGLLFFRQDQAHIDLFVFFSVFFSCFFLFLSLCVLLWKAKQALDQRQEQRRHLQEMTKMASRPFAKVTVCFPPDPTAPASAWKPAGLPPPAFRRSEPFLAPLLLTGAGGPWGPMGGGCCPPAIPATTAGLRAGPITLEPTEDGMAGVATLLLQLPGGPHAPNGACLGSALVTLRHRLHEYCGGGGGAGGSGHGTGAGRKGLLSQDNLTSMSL
UniProt Q9H089, sequence (Q9H089 whole entry, looked up): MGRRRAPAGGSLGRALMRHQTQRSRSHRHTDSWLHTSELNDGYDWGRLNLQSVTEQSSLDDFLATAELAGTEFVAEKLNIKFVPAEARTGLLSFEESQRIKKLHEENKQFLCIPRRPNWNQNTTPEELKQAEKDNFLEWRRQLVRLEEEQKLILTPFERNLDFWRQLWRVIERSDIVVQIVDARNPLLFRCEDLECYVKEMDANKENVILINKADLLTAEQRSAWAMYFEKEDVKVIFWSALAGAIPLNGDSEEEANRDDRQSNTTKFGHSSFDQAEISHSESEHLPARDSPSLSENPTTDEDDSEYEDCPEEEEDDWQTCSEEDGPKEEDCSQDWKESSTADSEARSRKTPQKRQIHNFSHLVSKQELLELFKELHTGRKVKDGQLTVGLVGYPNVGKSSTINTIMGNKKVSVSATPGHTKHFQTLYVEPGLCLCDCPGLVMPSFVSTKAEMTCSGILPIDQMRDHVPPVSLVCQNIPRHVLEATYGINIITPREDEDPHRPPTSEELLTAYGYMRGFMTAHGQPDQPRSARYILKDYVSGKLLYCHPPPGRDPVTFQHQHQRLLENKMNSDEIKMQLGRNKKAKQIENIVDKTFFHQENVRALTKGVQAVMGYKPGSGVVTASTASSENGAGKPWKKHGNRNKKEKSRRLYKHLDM
UniProt O60337, sequence (O60337 whole entry, looked up): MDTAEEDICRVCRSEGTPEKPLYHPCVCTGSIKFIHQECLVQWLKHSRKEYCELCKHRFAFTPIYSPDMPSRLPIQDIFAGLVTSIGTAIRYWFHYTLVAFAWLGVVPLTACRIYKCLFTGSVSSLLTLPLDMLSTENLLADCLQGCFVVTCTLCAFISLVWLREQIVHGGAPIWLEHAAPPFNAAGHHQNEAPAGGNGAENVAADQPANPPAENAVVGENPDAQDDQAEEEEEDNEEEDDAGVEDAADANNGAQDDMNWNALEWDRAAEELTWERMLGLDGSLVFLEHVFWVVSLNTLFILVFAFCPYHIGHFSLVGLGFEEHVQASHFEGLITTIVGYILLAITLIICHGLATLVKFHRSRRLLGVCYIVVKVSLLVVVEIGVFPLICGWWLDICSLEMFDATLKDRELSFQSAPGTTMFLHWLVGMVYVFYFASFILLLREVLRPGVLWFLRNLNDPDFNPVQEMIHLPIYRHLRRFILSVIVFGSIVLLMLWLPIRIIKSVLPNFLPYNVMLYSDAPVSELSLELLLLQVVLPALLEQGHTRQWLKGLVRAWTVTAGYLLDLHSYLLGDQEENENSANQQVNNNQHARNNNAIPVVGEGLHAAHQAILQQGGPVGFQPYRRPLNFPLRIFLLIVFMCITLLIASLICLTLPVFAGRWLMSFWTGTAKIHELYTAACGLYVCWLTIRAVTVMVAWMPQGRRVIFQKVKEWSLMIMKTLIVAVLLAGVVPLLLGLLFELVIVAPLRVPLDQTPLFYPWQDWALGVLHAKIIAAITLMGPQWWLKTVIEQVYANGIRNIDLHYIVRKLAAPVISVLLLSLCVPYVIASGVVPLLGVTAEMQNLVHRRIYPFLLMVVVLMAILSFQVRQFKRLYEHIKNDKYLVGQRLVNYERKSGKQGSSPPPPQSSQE
UniProt Q16553, sequence (Q16553 whole entry, looked up): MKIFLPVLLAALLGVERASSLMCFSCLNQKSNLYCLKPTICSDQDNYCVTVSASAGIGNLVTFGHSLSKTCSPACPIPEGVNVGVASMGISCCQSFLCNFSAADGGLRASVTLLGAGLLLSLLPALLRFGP
UniProt P53778, sequence (P53778 whole entry, looked up): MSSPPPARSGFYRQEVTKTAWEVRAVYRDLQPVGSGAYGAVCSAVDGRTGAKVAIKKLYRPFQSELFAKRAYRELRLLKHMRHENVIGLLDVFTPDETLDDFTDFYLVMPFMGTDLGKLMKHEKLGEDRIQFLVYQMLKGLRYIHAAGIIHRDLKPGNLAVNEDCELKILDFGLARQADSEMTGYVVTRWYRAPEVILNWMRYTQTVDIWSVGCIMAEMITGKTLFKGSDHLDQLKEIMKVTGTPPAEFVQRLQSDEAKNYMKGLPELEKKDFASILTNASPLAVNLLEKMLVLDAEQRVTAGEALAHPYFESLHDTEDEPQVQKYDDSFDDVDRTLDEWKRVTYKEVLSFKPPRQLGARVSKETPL
UniProt Q9H204, sequence (Q9H204 whole entry, looked up): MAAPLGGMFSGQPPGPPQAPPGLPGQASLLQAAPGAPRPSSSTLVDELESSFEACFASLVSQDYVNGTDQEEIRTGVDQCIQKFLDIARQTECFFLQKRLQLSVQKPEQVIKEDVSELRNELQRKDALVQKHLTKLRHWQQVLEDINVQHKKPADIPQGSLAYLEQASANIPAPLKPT

Target | log2 fold change [1] | log2 fold change [2] | log2 fold change [3] | log2 fold change [4] | log2 fold change [5] | log2 fold change [6] | log2 fold change [7] | log2 fold change [8] | log2 fold change [9] | log2 fold change [10]
LIG3 (UniProt P49916) | -0.006 | 0.007 | 0.063 | 0.023 | -0.002 | -0.018 | 0.04 | -0.015 | 0.028 | 0.015
LIMK1 (UniProt P53667) | 0.546 (active) | -0.04 | -0.125 | -0.161 | – | -0.067 | 0.026 | -0.085 | 0.059 | -0.148
LSS (UniProt P48449) | -0.009 | -0.018 | 0.14 | 0.072 | 0.026 | 0.013 | -0.131 | -0.003 | -0.04 | -0.065
LSG1 (UniProt Q9H089) | -0.083 | -0.033 | 0.026 | 0.052 | 0.032 | 0.004 | -0.187 | 0.012 | 0.013 | 0.031
MAPK1 (UniProt P28482) | 0.001 | 0 | -0.066 | 0.012 | -0.029 | -0.022 | 0.023 | -0.039 | -0.03 | 0.003
LRPPRC (UniProt P42704) | 0.006 | 0.023 | 0.027 | 0.019 | 0.018 | -0.011 | 0.038 | -0.009 | 0.052 | 0.016
MAPK7 (UniProt Q13164) | – | 0.388 (active) | – | – | 0.025 | – | – | -0.034 | – | -0.013
MEX3A (UniProt A1L020) | – | – | -0.21 | -0.123 | – | -0.076 | 0.003 | – | -0.162 | –
KRI1 (UniProt Q8N9T8) | -0.023 | – | 0.047 | -0.018 | 0.043 | 0.074 | -0.069 | 0.02 | 0.046 | –
KIF3C (UniProt O14782) | – | -0.041 | -0.038 | -0.032 | -0.015 | 0.03 | -0.116 | -0.007 | 0.023 | 0.044
MPP5 (UniProt Q8N3R9) | 0 | – | 0.019 | -0.063 | -0.079 | -0.082 | -0.067 | 0.017 | 0.014 | –
KIF26A (UniProt Q9ULI4) | -0.022 | – | -0.125 | 0.084 | 0.008 | -0.02 | 0.007 | 0.033 | -0.048 | –
LRIF1 (UniProt Q5T3J3) | – | -0.088 | -0.09 | -0.055 | 0.089 | -0.143 | -0.044 | -0.031 | 0.046 | -0.197
MPDZ (UniProt O75970) | – | 0.264 | 0.024 | -0.157 | -0.015 | -0.173 | 0.062 | 0.057 | 0.076 | -0.029
LYN isoform 2 (UniProt P07948) | – | – | -0.104 | 0.106 | -0.061 | -0.432 | -0.226 | 0.333 | -0.008 | –
MAPK3 (UniProt H0YEX6) | – | – | – | – | – | 0.029 | – | – | – | –
KIF21A (UniProt H0YI78) | -0.187 | -0.073 | – | – | -0.006 | 0.107 | 0.017 | – | – | 0.031
KRAS (UniProt P01116) | – | 0.006 | -0.023 | 0.063 | -0.008 | -0.037 | 0.018 | -0.048 | 0.07 | -0.058
LRRC7 (UniProt Q96NW7) | -0.081 | 0.026 | -0.115 | -0.073 | – | – | 0.041 | -0.062 | 0.09 | 0.086
MBTPS1 (UniProt Q14703) | -0.243 | – | 0.056 | -0.045 | -0.029 | – | -0.041 | 0.008 | 0.048 | –
LGALS3BP (UniProt Q08380) | – | 0.061 | – | – | 0 | 1.31 | 0.453 | -0.009 | – | 0
MOCS3 (UniProt O95396) | 0.045 | – | -0.016 | -0.014 | -0.018 | 0.056 | -0.04 | 0.079 | 0.001 | –
LRRIQ1 (UniProt Q96JM4) | – | -0.036 | -0.041 | 0.019 | – | – | – | 0.671 (active) | 0.047 | -0.069

Target | log2 fold change [1] | log2 fold change [2] | log2 fold change [3] | log2 fold change [4] | log2 fold change [5] | log2 fold change [6] | log2 fold change [7] | log2 fold change [8] | log2 fold change [9] | log2 fold change [10]
KIFC3 isoform 6 (UniProt Q9BVG8) | 0 | – | – | – | 0.097 | – | -0.231 | 0.193 | – | –
KIF18B (UniProt Q86Y91) | – | -0.157 | – | – | – | – | -0.022 | 0 | – | -0.121
MAPKAP1 (UniProt Q9BPZ7) | – | – | -0.019 | 0 | -0.031 | -0.103 | 0.061 | 0.007 | -0.034 | –
MAPK12 (UniProt P53778) | 0.049 | – | -0.001 | -0.029 | -0.027 | 0.074 | 0.08 | 0.002 | -0.012 | –
MAP3K4 isoform 2 (UniProt Q9Y6R4) | – | – | – | – | – | – | – | -0.005 | – | –
MED28 (UniProt Q9H204) | – | -0.067 | -0.032 | -0.025 | -0.002 | -0.088 | -0.039 | 0.11 | 0.021 | 0.009
LRRC9 (UniProt Q6ZRR7) | – | – | – | – | – | – | – | 0.042 | – | –
MRC2 (UniProt Q9UBG0) | – | – | – | – | -0.015 | 0.002 | 0.03 | 0.133 | – | –
LY6E (UniProt Q16553) | -0.032 | 0.028 | – | – | – | -0.027 | – | – | – | -0.042
MRPL22 (UniProt Q9NWU5) | – | 0.001 | 0.018 | -0.033 | 0.058 | 0.001 | – | -0.017 | 0.051 | 0.069
LRP1 (UniProt Q07954) | – | -0.017 | – | – | – | – | – | 0.378 | – | -0.049
MEGF8 (UniProt Q7Z7M0) | 0 | – | -0.019 | -0.124 | -0.057 | – | 0.091 | 0.079 | 0.154 | –
MMS22L (UniProt Q6ZRQ5) | -0.025 | 0.049 | – | – | -0.085 | 0.007 | -0.042 | -0.049 | – | 0.007
MDM1 (UniProt Q8TC05) | – | -0.006 | 0.037 | -0.054 | -0.029 | -0.027 | 0.022 | – | -0.019 | -0.079
MARCHF6 (UniProt O60337) | -0.395 (active) | -0.021 | – | – | -0.012 | 0.014 | 0.101 | 0.004 | – | 0.032
MAP3K6 (UniProt O95382) | – | – | – | – | – | -0.12 | – | – | – | –
KLC1 isoform 10 (UniProt Q07866) | 0.235 | – | – | – | -0.129 | – | – | – | – | –
KMT2B (UniProt Q9UMN6) | – | – | – | – | 0.53 | – | -0.135 | -0.072 | – | –
MARF1 (UniProt Q9Y4F3) | 0.027 | – | 0.034 | -0.042 | -0.045 | -0.021 | 0.037 | 0.004 | 0.01 | –
MDM2 isoform 11 (UniProt Q00987) | -0.071 | – | 0.038 | -0.08 | -0.006 | – | – | -0.074 | 0.076 | –
KRAS isoform 2 (UniProt P01116) | – | 0.05 | 0.071 | -0.078 | -0.05 | – | -0.011 | -0.025 | 0.004 | 0.059
LSM11 (UniProt P83369) | – | – | – | – | 0.004 | – | -0.198 | -0.161 | – | –
